# Assay results as given in PubChem BioAssay (EPA / NIEHS).
# Inconclusive results are not listed. The source made the active and inactive calls. The calls were made as follows: active = hit-call score of the fitted dose curve at least 0.9, where 1 is the maximum; inconclusive = response in the unintended direction; inactive = score below 0.9.
# Tests used:
# [1] = target: sheep Cyclooxygenase-1 (Cox1), PTGS1 (gene 443551) (UniProt P05979); experiment: NVS_ENZ_oCOX1: NovaScreen (NVS) Enzymatic Assay for sheep Cyclooxygenase-1 (Cox1) (AID 2283239);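 also: actives reduce cyclooxygenase activity so potencies are for inhibitors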
# Chain of sheep Cyclooxygenase-1 (Cox1), PTGS1 (gene 443551) (P05979 whole entry, looked up): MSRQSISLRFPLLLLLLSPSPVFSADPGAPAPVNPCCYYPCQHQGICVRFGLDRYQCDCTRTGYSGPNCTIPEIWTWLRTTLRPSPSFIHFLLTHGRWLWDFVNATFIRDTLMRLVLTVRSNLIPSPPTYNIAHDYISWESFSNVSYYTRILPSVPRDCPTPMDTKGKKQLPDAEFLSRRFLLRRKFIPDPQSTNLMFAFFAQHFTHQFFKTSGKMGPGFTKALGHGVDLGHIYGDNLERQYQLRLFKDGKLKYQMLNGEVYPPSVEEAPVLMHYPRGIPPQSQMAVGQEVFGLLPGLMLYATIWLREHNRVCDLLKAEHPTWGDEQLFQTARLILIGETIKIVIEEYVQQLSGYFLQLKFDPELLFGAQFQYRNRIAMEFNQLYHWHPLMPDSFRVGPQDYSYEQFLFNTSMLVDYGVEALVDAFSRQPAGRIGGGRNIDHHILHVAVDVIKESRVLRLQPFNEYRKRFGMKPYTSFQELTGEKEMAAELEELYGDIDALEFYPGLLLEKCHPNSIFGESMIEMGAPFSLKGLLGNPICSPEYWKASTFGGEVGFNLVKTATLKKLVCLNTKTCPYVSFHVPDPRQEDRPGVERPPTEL
# How it was run: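 COX1 from ovine seminal vesicles, activity read colorimetrically about 0.66 h after dosing. Primary screen in duplicate at 25 uM; actives retested in concentration series; loss of signal fitted versus DMSO.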
# [2] = target: rabbit Imidazoline 2 Central (I2C), CKB (gene 100009085) (UniProt P00567); experiment: NVS_ENZ_rabI2C: NovaScreen (NVS) Enzymatic Assay for rabbit Imidazoline 2 Central (I2C) (AID 2283228)
# Chain of rabbit Imidazoline 2 Central (I2C), CKB (gene 100009085) (P00567 whole entry, looked up): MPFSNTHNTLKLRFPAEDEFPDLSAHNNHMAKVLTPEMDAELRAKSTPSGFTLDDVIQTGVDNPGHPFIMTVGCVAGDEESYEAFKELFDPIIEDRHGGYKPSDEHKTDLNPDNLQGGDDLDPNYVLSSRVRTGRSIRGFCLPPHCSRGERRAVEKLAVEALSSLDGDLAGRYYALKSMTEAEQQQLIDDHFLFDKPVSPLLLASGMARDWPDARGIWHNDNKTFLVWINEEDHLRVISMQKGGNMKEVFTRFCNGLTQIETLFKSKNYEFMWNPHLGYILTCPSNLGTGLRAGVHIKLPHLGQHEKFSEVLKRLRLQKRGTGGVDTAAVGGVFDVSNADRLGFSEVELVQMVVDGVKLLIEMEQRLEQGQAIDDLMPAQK
# How it was run: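 Rabbit brain membranes, cell-free; readout by filter-based scintillation counting 1.5 hours after dosing, loss of signal vs DMSO. Initial duplicate test at 25 uM, then concentration-response with 50 uM top concentration.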
# [3] = target: rat Constitutive Nitric Oxide Synthase (CNOS), Nos1 (gene 24598) (UniProt P29476); experiment: NVS_ENZ_rCNOS: NovaScreen (NVS) Enzymatic Assay for rat Constitutive Nitric Oxide Synthase (CNOS) (AID 2283236)
# Chain of rat Constitutive Nitric Oxide Synthase (CNOS), Nos1 (gene 24598) (P29476 whole entry, looked up): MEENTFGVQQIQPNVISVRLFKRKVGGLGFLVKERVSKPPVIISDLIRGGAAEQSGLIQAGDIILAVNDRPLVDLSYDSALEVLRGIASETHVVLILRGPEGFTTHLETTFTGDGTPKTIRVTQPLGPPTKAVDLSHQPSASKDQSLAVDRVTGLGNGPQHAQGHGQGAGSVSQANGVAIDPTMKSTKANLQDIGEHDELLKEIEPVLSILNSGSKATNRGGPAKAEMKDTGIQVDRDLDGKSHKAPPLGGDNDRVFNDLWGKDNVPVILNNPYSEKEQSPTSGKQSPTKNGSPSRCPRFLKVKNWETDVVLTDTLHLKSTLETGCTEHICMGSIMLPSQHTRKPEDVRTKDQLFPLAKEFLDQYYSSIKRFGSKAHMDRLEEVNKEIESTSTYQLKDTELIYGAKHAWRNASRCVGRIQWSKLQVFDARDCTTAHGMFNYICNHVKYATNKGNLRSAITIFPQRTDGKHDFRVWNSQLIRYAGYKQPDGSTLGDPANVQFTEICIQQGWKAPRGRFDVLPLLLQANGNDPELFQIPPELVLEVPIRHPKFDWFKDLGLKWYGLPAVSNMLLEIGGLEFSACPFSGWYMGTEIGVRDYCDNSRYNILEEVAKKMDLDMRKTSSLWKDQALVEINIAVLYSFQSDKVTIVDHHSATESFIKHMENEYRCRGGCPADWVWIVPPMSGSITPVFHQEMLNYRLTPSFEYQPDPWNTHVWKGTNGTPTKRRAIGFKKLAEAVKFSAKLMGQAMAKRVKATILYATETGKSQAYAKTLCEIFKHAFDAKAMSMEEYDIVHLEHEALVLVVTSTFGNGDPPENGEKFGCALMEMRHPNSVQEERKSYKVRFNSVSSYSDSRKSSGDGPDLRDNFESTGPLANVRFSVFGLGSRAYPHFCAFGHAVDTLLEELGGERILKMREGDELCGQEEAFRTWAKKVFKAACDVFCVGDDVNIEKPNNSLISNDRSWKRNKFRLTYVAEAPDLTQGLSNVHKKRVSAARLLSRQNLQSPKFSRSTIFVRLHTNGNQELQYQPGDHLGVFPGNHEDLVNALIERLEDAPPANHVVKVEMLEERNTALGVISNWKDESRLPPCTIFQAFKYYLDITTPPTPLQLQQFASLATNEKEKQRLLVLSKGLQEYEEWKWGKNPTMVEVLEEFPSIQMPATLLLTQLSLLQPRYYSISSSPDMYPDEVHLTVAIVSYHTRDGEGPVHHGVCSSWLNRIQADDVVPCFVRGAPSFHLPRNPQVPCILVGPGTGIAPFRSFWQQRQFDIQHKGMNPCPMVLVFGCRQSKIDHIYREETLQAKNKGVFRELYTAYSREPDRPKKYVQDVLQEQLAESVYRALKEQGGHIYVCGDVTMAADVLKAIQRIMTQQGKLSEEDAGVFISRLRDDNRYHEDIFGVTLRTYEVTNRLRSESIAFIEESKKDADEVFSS
# How it was run: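 Single 25 uM duplicate screen, then concentration series to 50 uM for chemicals meeting threshold. Rat brain membrane-derived CNOS activity detected radiometrically by filtration and scintillation counting, 1 h after compound addition; DMSO as baseline.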
# [4] = test system: bovine Angiotensin II Receptor Type 2 (AT2), gene 407157; experiment: NVS_GPCR_bAT2: NovaScreen (NVS) G Protein-Coupled Receptor Assay for bovine Angiotensin II Receptor Type 2 (AT2) (AID 2283240)
# How it was run: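 Radioligand displacement on bovine cerebellar membranes, 1 hour incubation, filter-based scintillation counting; loss of signal vs DMSO. Duplicate single-point screen at 25 uM, then concentration-response to 50 uM maximum.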
# [5] = target: sheep Cyclooxygenase-2 (Cox2), PTGS2 (gene 443460) (UniProt P79208); experiment: NVS_ENZ_oCOX2: NovaScreen (NVS) Enzymatic Assay for sheep Cyclooxygenase-2 (Cox2) (AID 2283231)
# Chain of sheep Cyclooxygenase-2 (Cox2), PTGS2 (gene 443460) (P79208 whole entry, looked up): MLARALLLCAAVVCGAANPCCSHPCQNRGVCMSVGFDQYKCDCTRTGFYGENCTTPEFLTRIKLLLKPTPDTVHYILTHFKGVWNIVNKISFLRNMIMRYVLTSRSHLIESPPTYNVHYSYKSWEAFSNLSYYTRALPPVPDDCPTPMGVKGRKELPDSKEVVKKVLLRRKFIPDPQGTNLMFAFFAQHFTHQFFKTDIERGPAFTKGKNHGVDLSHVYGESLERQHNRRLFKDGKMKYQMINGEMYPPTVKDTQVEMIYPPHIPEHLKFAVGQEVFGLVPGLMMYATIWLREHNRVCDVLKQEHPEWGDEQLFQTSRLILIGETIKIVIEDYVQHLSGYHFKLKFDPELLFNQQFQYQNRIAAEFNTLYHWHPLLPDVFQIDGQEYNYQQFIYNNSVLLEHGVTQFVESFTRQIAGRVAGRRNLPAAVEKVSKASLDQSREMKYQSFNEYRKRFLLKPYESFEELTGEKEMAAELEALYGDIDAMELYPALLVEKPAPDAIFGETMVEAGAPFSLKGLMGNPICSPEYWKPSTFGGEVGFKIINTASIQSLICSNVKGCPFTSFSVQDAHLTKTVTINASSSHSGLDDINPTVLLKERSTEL
# How it was run: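 Enzyme extracted from ovine placenta tested cell-free; activity read colorimetrically by absorbance 0.66 hour after dosing. Primary screen in duplicate at 25 uM; hits rerun as concentration series to 50 uM, loss of signal versus DMSO baseline.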
# [6] = test system: rat Monoamine Oxidase, MAO-A, Central (MAOAC), gene 29253; experiment: NVS_ENZ_rMAOAC: NovaScreen (NVS) Enzymatic Assay for rat Monoamine Oxidase, MAO-A, Central (MAOAC) (AID 2283243);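 also: potency refers to inhibition seen as signal drop below DMSO baseline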
# How it was run: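 Enzyme from rat brain, cell-free radiodetection format. Counts taken at 1.5 h; activity fitted against DMSO baseline, loss of signal marking inhibition. Confirmatory concentration series followed the 25 uM duplicate screen.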
# [7] = target: human Vascular Endothelial Growth Factor Receptor 2 (VEGFR2), KDR (gene 3791) (UniProt P35968); experiment: NVS_ENZ_hVEGFR2: NovaScreen (NVS) Enzymatic Assay for human Vascular Endothelial Growth Factor Receptor 2 (VEGFR2) (AID 2283230)
# Chain of human Vascular Endothelial Growth Factor Receptor 2 (VEGFR2), KDR (gene 3791) (P35968 whole entry, looked up): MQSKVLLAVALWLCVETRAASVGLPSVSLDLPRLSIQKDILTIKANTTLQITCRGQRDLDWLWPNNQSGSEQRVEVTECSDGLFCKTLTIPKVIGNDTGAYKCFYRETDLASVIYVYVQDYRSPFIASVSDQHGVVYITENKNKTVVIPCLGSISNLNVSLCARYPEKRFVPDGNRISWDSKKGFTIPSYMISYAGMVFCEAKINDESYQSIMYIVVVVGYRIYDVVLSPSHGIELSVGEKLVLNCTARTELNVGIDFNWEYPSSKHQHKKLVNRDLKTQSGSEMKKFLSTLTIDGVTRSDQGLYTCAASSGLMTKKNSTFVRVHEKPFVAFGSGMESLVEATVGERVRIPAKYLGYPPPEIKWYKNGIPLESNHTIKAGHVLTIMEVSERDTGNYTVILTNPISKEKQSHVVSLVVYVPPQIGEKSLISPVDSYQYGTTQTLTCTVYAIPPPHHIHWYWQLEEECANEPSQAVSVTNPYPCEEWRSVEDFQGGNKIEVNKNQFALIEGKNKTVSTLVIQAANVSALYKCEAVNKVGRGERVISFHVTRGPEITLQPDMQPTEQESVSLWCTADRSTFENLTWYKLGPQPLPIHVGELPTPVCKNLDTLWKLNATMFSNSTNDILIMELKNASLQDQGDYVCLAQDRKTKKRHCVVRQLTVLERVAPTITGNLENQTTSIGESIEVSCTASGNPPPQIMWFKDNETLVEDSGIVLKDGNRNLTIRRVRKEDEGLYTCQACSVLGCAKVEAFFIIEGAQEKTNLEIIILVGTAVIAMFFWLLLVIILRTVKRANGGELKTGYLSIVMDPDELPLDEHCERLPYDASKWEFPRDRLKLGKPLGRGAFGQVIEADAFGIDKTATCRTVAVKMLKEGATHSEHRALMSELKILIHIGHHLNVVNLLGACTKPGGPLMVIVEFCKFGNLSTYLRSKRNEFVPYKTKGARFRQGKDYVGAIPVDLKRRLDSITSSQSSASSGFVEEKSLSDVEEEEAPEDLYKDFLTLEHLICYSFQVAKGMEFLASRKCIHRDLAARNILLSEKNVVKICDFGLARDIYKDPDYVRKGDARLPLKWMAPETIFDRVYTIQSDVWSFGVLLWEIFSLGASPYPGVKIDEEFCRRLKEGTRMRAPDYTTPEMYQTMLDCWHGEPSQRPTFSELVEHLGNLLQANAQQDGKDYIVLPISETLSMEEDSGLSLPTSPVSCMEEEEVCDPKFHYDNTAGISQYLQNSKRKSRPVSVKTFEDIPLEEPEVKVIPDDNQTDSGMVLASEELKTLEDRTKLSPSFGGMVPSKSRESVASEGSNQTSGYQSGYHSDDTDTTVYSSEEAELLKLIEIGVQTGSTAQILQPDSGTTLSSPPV
# How it was run: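 Cell-free recombinant VEGFR2 kinase, fluorescent substrate with electrophoretic mobility-shift separation; read 1 h after dosing. Screened at 25 uM in duplicate, hits to concentration-response up to 50 uM; loss-of-signal versus DMSO.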
# [8] = target: guinea pig Opioid, Kappa 1 Receptor (OpiateK), OPRK1 (gene 100135587) (UniProt P41144); experiment: NVS_GPCR_gOpiateK: NovaScreen (NVS) G Protein-Coupled Receptor Assay for guinea pig Opioid, Kappa 1 Receptor (OpiateK) (AID 2283252);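 also: radioligand displacement from kappa opioid receptor in guinea pig cerebellar membranes; active means reduced radioligand binding relative to DMSO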
# How it was run: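 Radioligand competition binding using guinea pig cerebellum membrane fraction; 2 h exposure; filter radiodetection. Single concentration 25 uM (duplicate), follow-up concentration-response for actives.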
# [9] = target: human Tyrosine Protein Kinase Receptor Tie-2 (Tie2), TEK (gene 7010) (UniProt Q02763); experiment: NVS_ENZ_hTie2: NovaScreen (NVS) Enzymatic Assay for human Tyrosine Protein Kinase Receptor Tie-2 (Tie2) (AID 2283225)
# How it was run: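 Substrate and product were separated by mobility shift and detected by fluorescence after a 1-hour reaction with recombinant Tie2. Chemicals passing a 25 uM single-point screen were titrated to a maximum of 50 uM. Results were normalized to DMSO baseline.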
# [10] = test system: rat Monoamine Oxidase, MAO-A, Peripheral (MAOAP), gene 29253; experiment: NVS_ENZ_rMAOAP: NovaScreen (NVS) Enzymatic Assay for rat Monoamine Oxidase, MAO-A, Peripheral (MAOAP) (AID 2283237)
# How it was run: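 Scintillation counting tracked MAO-A activity in a cell-free rat liver mitochondrial membrane prep, read 1.17 hours after compound addition. Single-point duplicate testing at 25 uM preceded concentration-response follow-up; activity was fitted relative to DMSO.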
# [11] = target: rat Monoamine Oxidase, MAO-B, Central (MAOBC), Maob (gene 25750) (UniProt P19643); experiment: NVS_ENZ_rMAOBC: NovaScreen (NVS) Enzymatic Assay for rat Monoamine Oxidase, MAO-B, Central (MAOBC) (AID 2283238)
# Chain of rat Monoamine Oxidase, MAO-B, Central (MAOBC), Maob (gene 25750) (P19643 whole entry, looked up): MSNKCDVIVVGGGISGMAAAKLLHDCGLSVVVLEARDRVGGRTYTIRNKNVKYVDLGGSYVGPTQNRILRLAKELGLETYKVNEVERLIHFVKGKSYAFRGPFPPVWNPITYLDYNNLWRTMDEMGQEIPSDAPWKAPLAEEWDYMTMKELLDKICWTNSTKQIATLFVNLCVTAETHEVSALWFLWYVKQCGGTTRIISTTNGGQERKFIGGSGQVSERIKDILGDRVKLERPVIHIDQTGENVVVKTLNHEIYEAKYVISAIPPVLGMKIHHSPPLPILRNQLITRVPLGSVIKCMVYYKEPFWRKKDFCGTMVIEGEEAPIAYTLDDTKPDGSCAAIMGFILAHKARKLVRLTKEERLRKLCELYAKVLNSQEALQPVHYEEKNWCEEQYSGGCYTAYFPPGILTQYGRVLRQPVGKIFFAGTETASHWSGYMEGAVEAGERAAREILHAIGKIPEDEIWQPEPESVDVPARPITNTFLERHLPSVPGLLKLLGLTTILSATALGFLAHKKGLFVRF
# How it was run: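 Here MAO-B activity in rat brain preparations is quantified radiometrically, counts taken at 1.17 hours. Concentration-response runs reach 50 uM, with plate controls, and values are fitted as loss of signal from the DMSO baseline.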
# [12] = target: human Vascular Endothelial Growth Factor Receptor 1 (VEGFR1), FLT1 (gene 2321) (UniProt P17948); experiment: NVS_ENZ_hVEGFR1: NovaScreen (NVS) Enzymatic Assay for human Vascular Endothelial Growth Factor Receptor 1 (VEGFR1) (AID 2283226)
# How it was run: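 Kinase activity of recombinant human VEGFR1 was read by fluorescence after electrophoretic separation of product from substrate, 1 h post-dosing; initial duplicate single-point testing at 25 uM, followed by concentration-series follow-up, with DMSO as baseline.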
# [13] = target: guinea pig Leukotriene D4 Receptor (LTD4), CYSLTR1 (gene 100135514) (UniProt Q2NNR5); experiment: NVS_GPCR_gLTD4: NovaScreen (NVS) G Protein-Coupled Receptor Assay for guinea pig Leukotriene D4 Receptor (LTD4) (AID 2283248)
# How it was run: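 Guinea pig lung membrane preparation; bound radioligand measured by filter scintillation after 1 h, loss of signal versus DMSO marking displacement. Compounds tested at 25 uM in duplicate, hits retested to max 50 uM.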
# [14] = target: Adenosine receptor A1 (Bos taurus) (UniProt P28190); experiment: NVS_GPCR_bAdoR_NonSelective: NovaScreen (NVS) G Protein-Coupled Receptor Assay for bovine Adenosine Receptor (AdoR), Non-selective Binding (AID 2283244)
# How it was run: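 Cell-free binding with membranes from bovine striatum: radioligand displaced by test chemical, read after 1 h by filtration and scintillation. Single-point 25 uM duplicate primary, 50 uM top concentration in follow-up curves, DMSO baseline.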
# [15] = target: rat Monoamine Oxidase, MAO-B, Peripheral (MAOBP), Maob (gene 25750) (UniProt P19643); experiment: NVS_ENZ_rMAOBP: NovaScreen (NVS) Enzymatic Assay for rat Monoamine Oxidase, MAO-B, Peripheral (MAOBP) (AID 2283242)
# Chain of rat Monoamine Oxidase, MAO-B, Peripheral (MAOBP), Maob (gene 25750) (P19643 whole entry, looked up): as above
# Description: NVS_ENZ_rMAOBP is a biochemical, single-readout assay that uses extracted gene-proteins from Rat brain in a tissue-based cell-free assay. Measurements were taken 1.17 hours after chemical dosing in a 96-well plate.NVS_ENZ_rMAOBP is one of one assay component(s) measured or calculated from the NVS_ENZ_rMAOBP assay. It is designed to make measurements of enzyme activity, a form of enzyme reporter, as detected with scintillation counting signals by Lysate-based radiodetection technology.Data from the assay component NVS_ENZ_rMAOBP was analyzed into 1 assay endpoint. This assay endpoint, NVS_ENZ_rMAOBP, was analyzed in the positive analysis fitting direction relative to DMSO as the negative control and baseline of activity. Using a type of enzyme reporter, loss-of-signal activity can be used to understand changes in the enzymatic activity as they relate to the gene Maob. Furthermore, this assay endpoint can be referred to as a primary readout, because this assay has produced multiple assay endpoints where this one serves a enzymatic activity function. To generalize the intended target to other relatable targets, this assay endpoint is annotated to the oxidoreductase intended target family, where the subfamily is monoamine oxidase. […]
# [16] = target: rat Catechol-O-Methyl Transferase (COMT), Comt (gene 24267) (UniProt P22734); experiment: NVS_ENZ_rCOMT: NovaScreen (NVS) Enzymatic Assay for rat Catechol-O-Methyl Transferase (COMT) (AID 2283235)
# How it was run: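 Rat dorsal striatum extract served as COMT source; product quantified by HPLC/spectrophotometry, read at 0 h after dosing. Primary single-concentration screen at 25 uM, followed by concentration series to a 50 uM maximum.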
smiles,measurement,setting,value
CCOP(=S)(S)OCC,outcome,[1],inactive
Cc1ccc(N)cc1N,outcome,[2],inactive
same,AC50,[3],6.59 µM (active)
same,outcome,[4],inactive
Nc1ccc2ccccc2c1,AC50,[2],13.7 µM (active)
same,AC50,[5],7.93 µM (active)
same,AC50,[6],19.4 µM (active)
c1ccc2c(c1)Nc1ccccc1S2,AC50,[6],9.71 µM (active)
ClC1=C(Cl)C2(Cl)C3C(Cl)C(Cl)CC3C1(Cl)C2(Cl)Cl (stereo not drawn),outcome,[7],inactive
CCCCOCCOP(=O)(OCCOCCCC)OCCOCCCC,AC50,[8],16.5 µM (active)
O=c1ssc(Cl)c1Cl,outcome,[9],inactive
same,outcome,[7],inactive
same,outcome,[1],inactive
Cc1ccc(O)cc1C,outcome,[10],inactive
same,AC50,[11],47 µM (active)
Cc1cccc(N)c1,outcome,[2],inactive
same,outcome,[7],inactive
CC(C)(C)OOC(C)(C)C,outcome,[9],inactive
same,AC50,[11],13.1 µM (active)
Oc1ccc(I)cc1,AC50,[6],19.9 µM (active)
[N-]=[N+]=[N-],outcome,[3],inactive
same,outcome,[11],inactive
CC(C)(C)c1ccc(O)cc1,outcome,[12],inactive
ClC(Cl)c1ccccc1,outcome,[10],inactive
same,outcome,[13],inactive
O=[N+]([O-])c1ccc(Cl)c(Cl)c1,AC50,[5],18.5 µM (active)
CCCN(CCC)c1c([N+](=O)[O-])cc(C(C)C)cc1[N+](=O)[O-],outcome,[7],inactive
same,outcome,[14],inactive
CCN(CC)c1ccccc1,outcome,[15],inactive
Nc1ccc(Cl)cc1,outcome,[1],inactive
CCCCc1ccccc1,outcome,[16],inactive
ClC(Cl)(Cl)c1ccccc1,outcome,[3],inactive
same,outcome,[11],inactive
